{
  "source": "the supplement of paper PMC8728848",
  "binders": {"B1": {"name": "PVL (Psathyrella velutina), Q309D1_9AGAR (protein)", "chain": "MSVVVISQALPVPTRIPGVADLVGFGNGGVYIIRNSLLIQVVKVINNFGYDAGGWRVEKHVRLLADTTGDNQPDVVGFGENGVWISTNNGNNTFVDPPKMVLANFAYAAGGWRVEKHIRFMADLRKTGRADIVGFGDGGIYISRNNGGGQFAPAQLALNNFGYAQGWRLDRHLRFLADVTGDGLLDVVGFGENQVYIARNSGNGTFQPAQAVVNNFCIGAGGWTISAHPRVVADLTGDRKADILGFGVAGVYTSLNNGNGTFGAVNLVLKDFGVNSGWRVEKHVRCVSSLTNKKVGDIIGFGDAGVYVALNNGNGTFGPVKRVIDNFGYNQGWRVDKHPRFVVDLTGDGCADIVGFGENSVWACMNKGDGTFGPIMKLIDDMTVSKGWTLQKTVRYAANLYL"}},
  "assay_in_all_cases": "glycan array binding signal (z-score within array); higher = stronger binding",
  "details_in_all_cases": "glycan notation: IUPAC condensed, linker removed",
  "key": {"GlcNAc(b1-3)Gal(b1-4)Glc": {"target": "GlcNAc(b1-3)Gal(b1-4)Glc", "method_in_brief": "(§1)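 Glycan array data were curated from 3228 arrays in the Consortium for Functional Glycomics database and kept only where the protein sequence was available. Glycan names were converted to IUPAC-condensed notation, and columns mapping to the same glycan were averaged. The binding signal is a within-array Z-score, averaged across arrays of the same protein sequence at different concentrations or buffers and across linkers. Negative Z-scores can be read as non-binding.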"}, "[1]": {"target": "GlcNAc(b1-3)Gal(b1-4)GlcNAc(b1-2)Man(a1-3)[GlcNAc(b1-3)Gal(b1-4)GlcNAc(b1-2)Man(a1-6)]Man(b1-4)GlcNAc(b1-4)[Fuc(a1-6)]GlcNAc", "method_in_brief": "as §1"}, "[2]": {"target": "GlcNAc(b1-3)Gal(b1-4)GlcNAc(b1-3)Gal(b1-4)GlcNAc", "method_in_brief": "as §1"}, "[3]": {"target": "GlcNAc(b1-3)Gal(b1-4)GlcNAc(b1-3)Gal(b1-4)GlcNAc(b1-2)Man(a1-3)[GlcNAc(b1-3)Gal(b1-4)GlcNAc(b1-3)Gal(b1-4)GlcNAc(b1-2)Man(a1-6)]Man(b1-4)GlcNAc(b1-4)GlcNAc", "method_in_brief": "as §1"}, "[4]": {"target": "GlcNAc(b1-3)Gal(b1-4)GlcNAc(b1-3)Gal(b1-4)GlcNAc(b1-2)Man(a1-3)[GlcNAc(b1-3)Gal(b1-4)GlcNAc(b1-3)Gal(b1-4)GlcNAc(b1-2)Man(a1-6)]Man(b1-4)GlcNAc(b1-4)[Fuc(a1-6)]GlcNAc", "method_in_brief": "as §1"}, "[5]": {"target": "GlcNAc(b1-3)Gal(b1-4)GlcNAc(b1-3)Gal(b1-4)GlcNAc(b1-2)[GlcNAc(b1-3)Gal(b1-4)GlcNAc(b1-3)Gal(b1-4)GlcNAc(b1-6)]Man(a1-6)[GlcNAc(b1-3)Gal(b1-4)GlcNAc(b1-3)Gal(b1-4)GlcNAc(b1-2)Man(a1-3)]Man(b1-4)GlcNAc(b1-4)[Fuc(a1-6)]GlcNAc", "method_in_brief": "as §1"}, "[6]": {"target": "GlcNAc(b1-3)Gal(b1-4)GlcNAc(b1-3)Gal(b1-4)GlcNAc(b1-3)Gal(b1-4)GlcNAc(b1-2)Man(a1-3)[GlcNAc(b1-3)Gal(b1-4)GlcNAc(b1-3)Gal(b1-4)GlcNAc(b1-3)Gal(b1-4)GlcNAc(b1-2)Man(a1-6)]Man(b1-4)GlcNAc(b1-4)GlcNAc", "method_in_brief": "as §1"}, "[7]": {"target": "GlcNAc(b1-3)Gal(b1-4)GlcNAc(b1-3)Gal(b1-4)GlcNAc(b1-3)Gal(b1-4)GlcNAc(b1-2)Man(a1-3)[GlcNAc(b1-3)Gal(b1-4)GlcNAc(b1-3)Gal(b1-4)GlcNAc(b1-3)Gal(b1-4)GlcNAc(b1-2)Man(a1-6)]Man(b1-4)GlcNAc(b1-4)[Fuc(a1-6)]GlcNAc", "method_in_brief": "as §1"}, "[8]": {"target": "GlcNAc(b1-3)Gal(b1-4)GlcNAc(b1-3)Gal(b1-4)GlcNAc(b1-3)Gal(b1-4)GlcNAc(b1-2)[GlcNAc(b1-3)Gal(b1-4)GlcNAc(b1-3)Gal(b1-4)GlcNAc(b1-3)Gal(b1-4)GlcNAc(b1-6)]Man(a1-6)[GlcNAc(b1-3)Gal(b1-4)GlcNAc(b1-3)Gal(b1-4)GlcNAc(b1-3)Gal(b1-4)GlcNAc(b1-2)Man(a1-3)]Man(b1-4)GlcNAc(b1-4)[Fuc(a1-6)]GlcNAc", "method_in_brief": "as §1"}, "[9]": {"target": "GlcNAc(b1-3)Gal(b1-4)GlcNAc(b1-3)Gal(b1-4)GlcNAc(b1-3)Gal(b1-4)GlcNAc(b1-3)Gal(b1-4)GlcNAc(b1-2)Man(a1-3)[GlcNAc(b1-3)Gal(b1-4)GlcNAc(b1-3)Gal(b1-4)GlcNAc(b1-3)Gal(b1-4)GlcNAc(b1-3)Gal(b1-4)GlcNAc(b1-2)Man(a1-6)]Man(b1-4)GlcNAc(b1-4)GlcNAc", "method_in_brief": "as §1"}, "[10]": {"target": "GlcNAc(b1-3)Gal(b1-4)GlcNAc(b1-3)Gal(b1-4)GlcNAc(b1-3)Gal(b1-4)GlcNAc(b1-3)Gal(b1-4)GlcNAc(b1-2)Man(a1-3)[GlcNAc(b1-3)Gal(b1-4)GlcNAc(b1-3)Gal(b1-4)GlcNAc(b1-3)Gal(b1-4)GlcNAc(b1-3)Gal(b1-4)GlcNAc(b1-2)Man(a1-6)]Man(b1-4)GlcNAc(b1-4)[Fuc(a1-6)]GlcNAc", "method_in_brief": "as §1"}, "[11]": {"target": "GlcNAc(b1-3)Gal(b1-4)GlcNAc(b1-3)Gal(b1-4)GlcNAc(b1-3)Gal(b1-4)GlcNAc(b1-3)Gal(b1-4)GlcNAc(b1-2)[GlcNAc(b1-3)Gal(b1-4)GlcNAc(b1-3)Gal(b1-4)GlcNAc(b1-3)Gal(b1-4)GlcNAc(b1-3)Gal(b1-4)GlcNAc(b1-6)]Man(a1-6)[GlcNAc(b1-3)Gal(b1-4)GlcNAc(b1-3)Gal(b1-4)GlcNAc(b1-3)Gal(b1-4)GlcNAc(b1-3)Gal(b1-4)GlcNAc(b1-2)Man(a1-3)]Man(b1-4)GlcNAc(b1-4)[Fuc(a1-6)]GlcNAc", "method_in_brief": "as §1"}, "[12]": {"target": "GlcNAc(b1-3)Gal(b1-4)GlcNAc(b1-6)[GlcNAc(b1-3)Gal(b1-3)]GalNAc", "method_in_brief": "as §1"}, "[13]": {"target": "GlcNAc(b1-3)[GlcNAc(b1-6)]GalNAc", "method_in_brief": "as §1"}, "[14]": {"target": "GlcNAc(b1-4)GlcNAc(b1-4)GlcNAc(b1-4)GlcNAc(b1-4)GlcNAc(b1-4)GlcNAc", "method_in_brief": "as §1"}, "[15]": {"target": "GlcNAc(b1-6)Gal(b1-4)GlcNAc", "method_in_brief": "as §1"}, "[16]": {"target": "Kdn(a2-3)Gal(b1-4)[Fuc(a1-3)]GlcNAc", "method_in_brief": "as §1"}, "Neu5Ac(a2-3)Gal": {"target": "Neu5Ac(a2-3)Gal", "method_in_brief": "as §1"}, "[17]": {"target": "Neu5Ac(a2-3)Gal(b1-4)GlcNAc(b1-2)Man", "method_in_brief": "as §1"}, "[18]": {"target": "Neu5Ac(a2-3)Gal(b1-4)GlcNAc(b1-2)[Neu5Ac(a2-3)Gal(b1-4)GlcNAc(b1-4)]Man(a1-3)[GlcNAc(b1-4)][Neu5Ac(a2-3)Gal(b1-4)GlcNAc(b1-2)[Neu5Ac(a2-3)Gal(b1-4)GlcNAc(b1-6)]Man(a1-6)]Man(b1-4)GlcNAc(b1-4)GlcNAc", "method_in_brief": "as §1"}, "[19]": {"target": "Neu5Ac(a2-3)Gal(b1-4)[Fuc(a1-3)]GlcNAc(b1-3)Gal(b1-4)[Fuc(a1-3)]GlcNAc(b1-3)Gal(b1-4)[Fuc(a1-3)]GlcNAc", "method_in_brief": "as §1"}, "[20]": {"target": "Neu5Ac(a2-3)GalNAc(b1-4)GlcNAc", "method_in_brief": "as §1"}, "[21]": {"target": "Neu5Ac(a2-6)Gal(b1-4)GlcNAc(b1-2)Man(a1-3)[Gal(b1-4)GlcNAc(b1-2)Man(a1-6)]Man(b1-4)GlcNAc(b1-4)GlcNAc", "method_in_brief": "as §1"}, "[22]": {"target": "Neu5Ac(a2-6)Gal(b1-4)GlcNAc(b1-2)Man(a1-3)[Man(a1-6)]Man(b1-4)GlcNAc(b1-4)GlcNAc", "method_in_brief": "as §1"}},
  "note": "This excerpt belongs to a sample that is enriched for the strongest signals.",
  "data": [
    {"binder": "B1", "values": [
      {"measurement": "glycan array binding signal (z-score)", "setting": "GlcNAc(b1-3)Gal(b1-4)Glc", "value": 4.07},
      {"measurement": "glycan array binding signal (z-score)", "setting": "[1]", "value": 3.27},
      {"measurement": "glycan array binding signal (z-score)", "setting": "[2]", "value": 4.46},
      {"measurement": "glycan array binding signal (z-score)", "setting": "[3]", "value": 3.34},
      {"measurement": "glycan array binding signal (z-score)", "setting": "[4]", "value": 4.03},
      {"measurement": "glycan array binding signal (z-score)", "setting": "[5]", "value": 4.69},
      {"measurement": "glycan array binding signal (z-score)", "setting": "[6]", "value": 4.58},
      {"measurement": "glycan array binding signal (z-score)", "setting": "[7]", "value": 4.34},
      {"measurement": "glycan array binding signal (z-score)", "setting": "[8]", "value": 5.13},
      {"measurement": "glycan array binding signal (z-score)", "setting": "[9]", "value": 4.45},
      {"measurement": "glycan array binding signal (z-score)", "setting": "[10]", "value": 4.27},
      {"measurement": "glycan array binding signal (z-score)", "setting": "[11]", "value": 5.12},
      {"measurement": "glycan array binding signal (z-score)", "setting": "[12]", "value": 2.71},
      {"measurement": "glycan array binding signal (z-score)", "setting": "[13]", "value": 1.1},
      {"measurement": "glycan array binding signal (z-score)", "setting": "[14]", "value": 0.53},
      {"measurement": "glycan array binding signal (z-score)", "setting": "[15]", "value": 0.714},
      {"measurement": "glycan array binding signal (z-score)", "setting": "[16]", "value": -0.363},
      {"measurement": "glycan array binding signal (z-score)", "setting": "Neu5Ac(a2-3)Gal", "value": -0.341},
      {"measurement": "glycan array binding signal (z-score)", "setting": "[17]", "value": -0.35},
      {"measurement": "glycan array binding signal (z-score)", "setting": "[18]", "value": -0.201},
      {"measurement": "glycan array binding signal (z-score)", "setting": "[19]", "value": -0.297},
      {"measurement": "glycan array binding signal (z-score)", "setting": "[20]", "value": -0.351},
      {"measurement": "glycan array binding signal (z-score)", "setting": "[21]", "value": -0.362},
      {"measurement": "glycan array binding signal (z-score)", "setting": "[22]", "value": -0.349}
    ]}
  ]
}
